In PubChem BioAssay AID686996 (Broad Institute, 2013):
Values joined by “and” are separate entries in the source; they are usually repeats but may differ in a detail not shown here. Equal entries are not always repeated. Out of some 350,000 compounds screened, about 1,900 (0.54%) were called active.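 The calls were made as follows: active = mean inhibition across replicates at least about 35%, with every replicate also reaching that limit (limit read from the data); inconclusive = only one of the two criteria met; inactive = neither criterion met.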 Only a selection was taken, and actives are over-represented in it overall.

What follows are compounds tested against Caspase-6 (Homo sapiens) (UniProt P55212) (assay: human caspase-6 inhibitors, primary screen, biochemical, VEID-R110 fluorescence, single point, set 2 (AID 686996;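 also: 0% = median of neutral control wells and 100% = no fluorescence left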)). Settings: purified caspase-6, Z-VEID-R110 cleavage fluorescence; at 12.5 µM; active compounds read high.
Sequence of Caspase-6 (Homo sapiens) (P55212 24-179 limits assumed): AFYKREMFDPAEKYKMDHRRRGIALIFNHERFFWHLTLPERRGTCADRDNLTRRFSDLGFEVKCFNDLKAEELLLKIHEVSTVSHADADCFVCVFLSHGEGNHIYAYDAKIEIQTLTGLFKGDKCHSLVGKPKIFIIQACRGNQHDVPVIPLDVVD
Sequence of Caspase-6 (Homo sapiens) (P55212 194-293 limits assumed): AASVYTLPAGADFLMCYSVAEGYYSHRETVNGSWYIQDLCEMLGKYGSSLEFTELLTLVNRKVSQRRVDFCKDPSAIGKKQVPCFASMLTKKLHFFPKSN

Structure (SMILES)	inhibition
COc1cc(OC)cc(C(=O)NCCN2CCC3(CC2)C(=O)NCN3c2ccccc2)c1	-14.3% (inactive)
O=C(Cc1ccccn1)N1CCCCN2[C@@H](CO)[C@@H](c3ccc(C#Cc4ccccc4)cc3)[C@@H]2C1	-4% (inactive)
O=C1NC(=O)N(Cc2ccco2)C(=O)/C1=C\c1cccn1CCOc1ccccc1	61.1% (active)
CCOC(=O)[C@]12Cc3ccccc3[C@H]1N(C1CCCCC1)C(=O)c1cc(OC)ccc12	1.66% (inactive)
c1cc2c(c(NC3=NCCCS3)c1)CCCC2	-1.96% (inactive)
Brc1ccc2c(c1)CNCc1cnnn1-2	-1.24% (inactive)
COC(=O)[C@@H]1[C@@H](CO)[C@@H]2Cn3c(ccc(-c4cccc(C(=O)N(C)C)c4)c3=O)[C@H]1N2C(=O)NC(C)C	0.335% (inactive)
COc1ccc(CN2C(=O)NC(=O)/C(=C\c3ccc(OC)c(OC)c3OC)C2=O)cc1	4.46% (inactive)
Cc1c(C(=O)O)cccc1-n1c(C)cc(/C=C2\C(=O)NC(=O)N(c3ccc4c(c3)OCO4)C2=O)c1C	26.5% (inactive)
CCOC(=O)c1cccc(C2=C(CNC(=O)c3ccncc3)[C@H]3CC[C@@H](C2)N3Cc2ccccc2)c1	0.927% (inactive)
COC(=O)[C@H]1[C@H](CO)[C@H]2Cn3c(cccc3=O)[C@H]2N1CC1CC1	1.75% (inactive)
COc1ccc(N2C(=O)/C(=C/c3ccco3)C(=O)NC2=S)cc1	-1.07% (inactive)
CCOC(=O)[C@@H]1[C@@H]2NC(=O)N[C@@]1(C)Oc1ccccc12	1.71% (inactive) and -2.72% (inactive)
O=C1NC(=O)N(c2ccccc2)C(=O)/C1=C/c1ccc([N+](=O)[O-])s1	49.9% (active)
Cc1ccccc1N1C(=O)NC(=O)/C(=C\c2cc(C)n(C)c2C)C1=O	3.93% (inactive)
CC(C)CN1Cc2cc(N3CCCCC3)ccc2-n2nncc2C1	-0.486% (inactive)
COC(=O)[C@H]1[C@H](CO)[C@H]2Cn3c(ccc(C4=CCCC4)c3=O)[C@@H]1N2C(=O)CC1CC1	2.1% (inactive)
Cc1ccc(-n2c(C)cc(/C=C3\C(=O)NC(=O)N(C)C3=O)c2C)cc1C	12.1% (inactive)
COC(=O)C1=C(c2ccc(C(C)=O)cc2)C[C@@H]2CC[C@H]1N2C(=O)NCCNC(C)=O	35.3% (active)
O=C1NC(=O)N(Cc2ccco2)C(=O)/C1=C\c1ccc(-c2ccc(F)cc2)o1	73.9% (active)
O=C1NCN(c2ccccc2)C12CCN(C(c1cccs1)c1nnnn1C1CCCCC1)CC2 (stereo not given)	0.584% (inactive)
O=C1NC(=O)N(CCc2ccc(F)cc2)C(=O)/C1=C/C=C/c1ccccc1	-1.88% (inactive)
COC(=O)C1=C(c2ccc3ccccc3c2)C[C@@H]2CC[C@H]1N2C(=O)NCCO	-0.313% (inactive)
COc1cccc(N2C(=O)NC(=O)/C(=C\c3cn(C)c4ccccc34)C2=O)c1	4.46% (inactive)
COc1cccc(N2C(=O)NC(=O)/C(=C\c3ccc([N+](=O)[O-])s3)C2=O)c1	46% (active)
Cc1cc(/C=C2/C(=O)NC(=O)N(Cc3ccco3)C2=O)c(C)n1-c1ccc(C(=O)O)cc1	50.7% (active)
O=C(Cc1ccccn1)N1CCCCN2[C@H](C1)[C@H](c1ccc(-c3ccccc3F)cc1)[C@@H]2CO	1.27% (inactive)
COC1C(O)C(C)OC(OC2CCC3(C=O)C(CCC4C3CCC3(C)C(C5=CC(=O)OC5)CCC43O)C2)C1O (stereo not given)	0.09% (inactive)
O=C(O)COc1ccccc1/C=C1\C(=O)NC(=O)N(CCC2=CCCCC2)C1=O	9.11% (inactive)
COC(=O)C1=C(c2ccccc2)C[C@@H]2CC[C@H]1N2C(=O)NCc1ccco1	2.09% (inactive)
